Measurements: the supplement of paper PMC13380429

tested on: Vero E6 infected with SARS-CoV-2; assay: SARS-CoV-2 infection rate relative to infected DMSO; higher = more infection, active = 60 or less; details: 24 h

SMILES | SARS-CoV-2 infection rate
CNC(=O)[C@H](Cc1c[nH]c2ccccc12)NC(=O)[C@@H](CC(=O)NO)CC(C)C [ilomastat] (10 µM) | 114% (inactive)
CN(C)NC(=O)CCC(=O)O [daminozide] (10 µM) | 95% (inactive)
Nc1ncn([C@@H]2O[C@H](CO)[C@@H](O)[C@H]2O)c(=O)n1 [azacitidine] (0.833333 µM) | 100% (inactive)
O.O.O.O.O=C([O-])CC(O)(CC(=O)[O-])C(=O)[O-].[Li+].[Li+].[Li+] [lithium-citrate] (10 µM) | 89% (inactive)
C=C1CC[C@@H]2[C@](C)(CO)[C@H](O)CC[C@@]2(C)[C@@H]1C/C=C1/C(=O)OC[C@H]1O [andrographolide] (0.833333 µM) | 106% (inactive)
O=P(O)(O)CN(CCN(CP(=O)(O)O)CP(=O)(O)O)CP(=O)(O)O (10 µM) | 104% (inactive)
COc1cccc2c1c(O)c(C(=O)N(C)c1ccc(C(F)(F)F)cc1)c(=O)n2C [tasquinimod] (10 µM) | 92% (inactive)
CC(=O)Nc1cccc(O)c1 [metacetamol] (10 µM) | 97% (inactive)
Cc1c(F)cc(C(=O)NC2CC2)cc1-c1ccc(C(=O)NCC(C)(C)C)cn1 [losmapimod] (10 µM) | 98.5% (inactive)
O=C(Oc1ccccc1C(=O)O)c1ccccc1O [sasapyrine] (10 µM) | 108% (inactive)
